# Most compounds without a hit are left out; they make up all but 7.9% or so of the library.
# KB-V1 cytotox – kills drug-selected multidrug resistant KB-V1 cells | 3.4% of 400,000 active | AID 1347076 | KB-V1 MDR cells viability, CellTiter-Glo, 72 h | Potency, µM (series often up to 46.1 µM), most hits filed as cytotoxic; note: % is set by controls: 0 for no effect and ±100 for the full control effect; nearly all actives have a fitted effect of over 60% in size
#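 Drug-selected KB-V1 cells, grown in DMEM lacking phenol red with 10% FBS, receive compound titrations; after three days at 37 degrees C, surviving cell ATP is quantified by CellTiter-Glo luminescence and responses normalized and curve-fitted.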
# KB-3-1 cytotox – KB-3-1 parental cell cytotoxicity; KB-3-1 viability, CellTiter-Glo ATP luminescence, 72 h; Potency, µM (series often up to 46.1 µM), actives largely listed as cytotoxic; 1.4% of 400,000 active; AID 1347075; note: % is set by controls: 0 for no effect and ±100 for the full control effect; nearly all actives have a fitted effect of over 60% in size
#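 Viability of parental KB-3-1 cells, measured by CellTiter-Glo luminescence, followed a 72 h incubation at 37 °C with pinned compounds in phenol-red-free DMEM containing 10% FBS.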
# HT1080NT lethal – kills 2HG-producing HT-1080-NT fibrosarcoma cells. HT-1080-NT fibrosarcoma viability, CellTiter-Glo ATP luminescence, 48 h. Potency, µM (series often up to 46.1 µM), for the others: at the highest dose activity, negative = less viability, hits mostly cytotoxic. 1.6% of 360,000 active. AID 686970;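 note: NT is the 2HG producing partner of a matched IDH1 knockdown line; 0% = DMSO-treated cells and -100% = media-only wells without cells; nearly all actives have a fitted effect of over 55% in size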
#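 HT-1080-NT; 750 cells/well; 5% FBS RPMI; 48 h compound, 37 degrees C; CellTiter-Glo luminescence; curve fitting and curve-class assignment.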
# MCF10A rerep – DNA re-replication induction in MCF 10a cells | AID 624296 | Potency, µM (series often up to 46.1 µM), for inactives: top-dose activity, positive = re-replication, usual class: activators | 2.9% of 350,000 active | MCF 10A DNA re-replication, Hoechst nuclear intensity, 48 h; note: % of control where 0% means no effect; nearly all actives have a fitted effect of over 50% in size
# SW480 rereplic – induces DNA re-replication in SW480 colon adenocarcinoma cells. 1.8% of 340,000 active. SW480 DNA re-replication, Hoechst DNA content imaging, 48 h. AID 624297. Potency, µM (series often up to 46.1 µM), without a hit: at the top dose re-replication activation, hits mostly activators; note: % of control where 0% means no effect; nearly all actives have a fitted effect of over 55% in size
#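 Image-based read-out: total Hoechst fluorescence of nuclei (405 nm excitation, 500-530 nm emission), with hits raising the fraction of high-intensity nuclei. SW480 colon cells incubated 48 hr with compounds at 37 C.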
# HT1080 IDH1KD tx – kills HT-1080 cells with IDH1 knockdown. HT-1080 IDH1 knockdown viability, ATP luminescence, 48 h. Potency, µM (top dose mostly 46.1 µM), inactives show at the highest dose activity, negative = toxicity, hits mostly cytotoxic. 2% of 360,000 active. AID 686971;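 note: 0% = DMSO wells and -100% = cell-free medium wells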
#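 Cytotoxicity counter-line: IDH1KD HT-1080, 48 h, CellTiter-Glo. Curves classed by r2, magnitude and activity.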
# The depositor's hits bear a star; i = inactive; ? = inconclusive; . = no result shown; [ ] = another dose, or the depositor's remark. Calls come from the whole dose curve; as a rule, active = well fitted curve in the direction sought with a large enough effect; inconclusive = small, poorly fitted or top-dose-only effect, or another doubt; inactive = no such curve, though single readings can be large; an effect the other way counts as inactive or inconclusive. Potency is the fitted concentration of half-maximal effect.
SMILES,KB-V1 cytotox,KB-3-1 cytotox,HT1080NT lethal,MCF10A rerep,SW480 rereplic,HT1080 IDH1KD tx
CC(=O)N(Cc1ccc(Br)cc1)c1ccccc1C(=O)O,i,i,-1%,-2%,2.6µM*,9%
CCOc1cc(C(=O)Nc2ccc(C)cc2C)ccc1OCC(=O)N1CCCCC1,i,i,8%,-3%,-1%,2%
COc1ccc(NS(=O)(=O)c2ccc(-c3cnc(C4CC4)o3)cc2)cc1OC,?,2.1µM*,15µM*,?,3%,15µM*
COc1ccc(OC)c(NC(=O)C2=C(C)C(=O)OC23CCCCCC3)c1,i,i,.,.,.,.
CCOC(=O)N(O)c1ccc(C=Cc2ccccc2)cc1,21µM*,?,3%,?,12µM*,0%
CCOc1ccc(N2C(=O)CS(=O)(=O)C23C(=O)N(Cc2cccc(Cl)c2)c2ccccc23)cc1 (stereo not given),i,i,.,.,.,.
CCCS(=O)(=O)N1CC(=O)N(c2cccc(F)c2)C(C)(C(=O)NC2CCCCCC2)C1 (stereo not given),i,i,.,.,.,.
CCN(CC)C(=O)C(C)N(C#N)c1nc(NC(C)C)nc(NC(C)C)n1 (stereo not given),9.2µM*,i,7%,4%,2%,-4%
CC1CCC(C(C)C)C(OC(=O)Cn2c(-c3ccc(Cl)cc3)[n+](C)c3ccccc32)C1 (stereo not given),i,?,5.8µM*,?,?,5.8µM*
Cc1ccc(OCCSc2nc3ccc(NC(=O)c4ccc(F)cc4)cc3s2)cc1,i,i,.,.,.,.
CCc1nc2ccc(C(=O)Nc3ccc(OC)c(OC)c3)cn2c1N(C)Cc1nccs1,?,i,5%,.,.,0%
COC(=O)c1ccc(CSc2nc3c([nH]c4ccccc43)c(=O)n2-c2cccc(OC)c2)o1,?,i,.,.,.,.
CCN(CC)c1ccc(/C=C/c2nccc3ccccc23)cc1,i,i,.,.,.,.
CC1C(=O)N(Cc2cn(CCC3OCCCO3)nn2)CCS(=O)(=O)N1Cc1ccc(-c2ccc(F)nc2)cc1 (stereo not given),i,i,1%,.,.,1%
Cc1ccc(CN2CCN(C3CCN(C(=O)c4ccccc4)CC3)C(=O)C2=O)cc1,?,i,.,.,.,.
CCCCCCN(CCCCCC)c1ccc(/C=C/c2ccnc3ccccc23)cc1,i,?,.,.,.,.
COc1ccc(-c2noc(CN(C)S(=O)(=O)c3c(C)cc(C)cc3C)n2)cc1OC,?,i,.,.,.,.
O=C(Oc1ccccc1)c1cccc2cccnc12,i,i,4µM*,0%,-5%,4µM*
NC(N)=N/N=C/c1ccc(OCc2ccccc2)c(OCc2ccccc2)c1,i,?,23µM*,12µM*,21%,18µM*
COc1ccc(-n2c(NC(=O)c3ccco3)c(C#N)c3nc4ccccc4nc32)cc1,21µM*,?,-21%,8.2µM*,18µM*,-13%
c1ccc2sc(NC3=NCN(C4CCCCCC4)CN3)nc2c1,21µM*,?,-1%,2%,-12%,3%
O=C(Nc1ncc2c(n1)-c1ccccc1CC2)c1cccc(Cl)c1,?,10µM*,?,13µM*,?,?
CCC(C)NC(=O)c1ccc2nc(-c3cccs3)c(-c3cccs3)nc2c1 (stereo not given),i,10µM*,.,.,.,.
Brc1ccc(C2C3=C(Nc4ncnn42)c2ccccc2OC3c2ccncc2)cc1 (stereo not given),21µM*,?,?,?,?,?
Cc1cc(C)c(C)c(OCCOCCN2CCN(C)CC2)c1,i,i,-8%,21µM*,0%,10%
SMILES,KB-V1 cytotox,KB-3-1 cytotox,HT1080NT lethal,MCF10A rerep,SW480 rereplic,HT1080 IDH1KD tx
O=C(NCc1ccccc1)C(c1ccccc1)N(Cc1cccs1)C(=O)c1cnccn1 (stereo not given),23µM*,i,-13%,?,11%,-4%
COc1ccc(N2CCN(CC(=O)Nc3cccc(S(=O)(=O)N4CCOCC4)c3)CC2)cc1,10µM*,?,-5%,12%,-3%,-1%
Cc1cccc(-c2nn(-c3ccccc3)cc2CNCCO)c1,i,i,.,.,.,.
Cc1ccc(-c2nc3ccccc3s2)cc1NC(=S)NC(=O)c1ccccc1,i,i,2%,13µM*,4%,-1%
O=S(=O)(NCc1ccccc1)c1ccccc1NCCc1ccccc1,i,i,-1%,8%,-61%,0%
CCCCNc1c(-c2ccc(-c3cccc(Cl)c3)cc2)nc2ccccn12,?,?,?,?,-20%[9.22 µM],?
COc1ccc(N=C2SC(CC(=O)Nc3ccc(OC)cc3OC)C(=O)N2C)cc1 (stereo not given),18µM*,i,7%,12%,0%,-3%
Cc1ccc2c(c1)N(C(=O)Nc1cccc3c1CCCC3)CCO2,i,i,.,.,.,.
Cc1ccc(CC(=O)Nc2ccc(Cl)cn2)cc1,i,i,12%,-2%,11%,9%
COc1cc2c(cc1OC)C(COc1ccc3c(C)cc(=O)oc3c1)N(C(=O)c1cccc(C)c1)CC2 (stereo not given),i,i,.,.,.,.
O=C(CCN1C(=O)/C(=C/c2ccccc2Cl)SC1=S)NC1C=CS(=O)(=O)C1 (stereo not given),i,i,-4%,15µM*,?,-1%
COc1ccc(-c2cn3nc(SCC(=O)NC4CCCCC4)ccc3n2)cc1,i,i,-1%,3.7µM*,8.2µM*,-1%
CCOC(=O)c1cc2c(=O)n3ccccc3nc2n(CC2CCCO2)c1=NC(=O)c1ccc(F)cc1 (stereo not given),i,i,.,.,.,.
COc1cccc(/C=C2\SC(=S)N(CCCC(=O)N3CCCCC3CCO)C2=O)c1 (stereo not given),i,i,-8%,?,3%,-3%
O=C(C[C@H]1C[C@H](C(=O)N2CCOCC2)[C@@]2(CCC3CCCC3)c3[nH]c4cc(-c5ccco5)ccc4c3CCN2C1=O)NCCC1=CCCCC1,i,i,-9%,-56%,0%,-20%
CCc1cc(C(=O)Cc2ccc(F)cc2)c(O)cc1O,16µM*,?,?,9%,-2%,?
CC1CCCCN1S(=O)(=O)c1ccc(C(=O)Nc2nnc(-c3ccncc3)o2)cc1 (stereo not given),?,?,?,?,0%,?
COc1cccc(C(=O)N2CCN(C(=O)c3cccc4ccccc34)CC2)c1OC,i,i,6%,-5%,-4%,7%
Cc1ccc(-c2cc(NC=O)c3ncc(-c4cnn(C)c4)n3c2)cc1,5.8µM*,10µM*,?,.,.,?
Cc1ccc(Cc2nc3ccccc3nc2SCC(=O)NCc2ccccc2Cl)cc1,i,i,.,.,.,.
